Source: PubChem BioAssay (NCATS)
Calls of active or inactive are those of the source. The call rests on the fitted dose curve; in most records, active means well fitted curve in the direction sought with a large enough effect; inactive means no such curve, though single readings can be large or run the other way.

These compounds were tested against Alpha-galactosidase (Coffea arabica) (UniProt Q42656) (assay: Counterscreen for Glucocerebrosidase Inhibitors: qHTS Assay for Coffee Bean alpha-Galactosidase at pH 5.9 (AID 998)). Conditions: coffee bean alpha-galactosidase enzyme assay; series mostly up to 76.9 µM.
Chain of Alpha-galactosidase (Coffea arabica) (Q42656 whole entry, looked up): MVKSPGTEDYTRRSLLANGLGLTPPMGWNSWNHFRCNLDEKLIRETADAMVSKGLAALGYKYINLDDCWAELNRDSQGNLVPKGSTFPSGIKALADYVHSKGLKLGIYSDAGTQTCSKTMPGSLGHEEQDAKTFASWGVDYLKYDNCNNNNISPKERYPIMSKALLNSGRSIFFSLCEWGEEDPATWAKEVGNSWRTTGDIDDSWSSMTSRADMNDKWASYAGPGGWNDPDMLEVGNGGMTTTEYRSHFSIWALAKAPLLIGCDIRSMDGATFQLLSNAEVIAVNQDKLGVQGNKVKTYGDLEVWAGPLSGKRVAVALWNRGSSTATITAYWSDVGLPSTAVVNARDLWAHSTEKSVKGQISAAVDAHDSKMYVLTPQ
Description: NIH Chemical Genomics Center [NCGC]
NIH Molecular Libraries Screening Centers Network [MLSCN]
PI Name: Zheng, Wei [NIH]
Alpha-galactosidase is a homodimeric glycoprotein that hydrolyzes the terminal alpha-galactosyl moieties from glycolipids and glycoproteins. Deficiency of this enzyme results in Fabry Disease with progressive accumulation of globotriaosylceramide and other glycosphingolipids in vascular endothelial cells that causes renal failure, myocardial infarction and stroke, and premature death in patients. It has reported that the improper folding and trafficking of alpha-galactosidase resulted from the genetic mutations may account for a significant numbers of Fabry patients. […] We optimized this coffee bean alpha-galactosidase assay in 1536-well plate format as a counter-screen assay for identifying the selective small molecule inhibitors of other lysosomal enzymes.
NCGC Assay Protocol Summary:
This is a fluorogenic enzyme assay with 4-Methylumbelliferyl alpha-D-galactopyranoside as the substrate and green coffee bean […] (from Sigma-Aldrich) as the enzyme preparation. Upon the hydrolysis of this fluorogenic substrate, the resulting product, […]. 4-Methyllumbelliferone, can be excited at 365 nm and emits at 440 nm which can be detected by a standard fluorescence plate reader. Data were normalized to the controls for basal activity (without enzyme) and 100% activity (with enzyme). In the AC50 values were determined from concentration-response data modeled with the standard Hill equation.
Assay buffer: 50 mM citric acid, 0.005% Tween-20, pH 5.9. (pH 5.9 is an optimal condition for this enzyme assay.)
1536-well assay protocol for the coffee bean alpha-galactosidase:
(1) Add 2 ul/well of enzyme (2 nM final)
(2) Add 23 nL compounds in DMSO solution. The final titration was 0.7 nM to 77 uM.
(3) Add 1 ul of substrate (80 uM final)
(4) Incubate at room temperature for 20 min.
(5) Add 2 ul stop solution (1M NaOH and 1M Glycine mixture, pH 10)
(6) Detect the assay plate in a ViewLux plate reader (PerkinElmer) with Ex=365 nm and Em=440nm.
Keywords: Alpha-galactosidase, Fabry Disease, pharmacological chaperone, chaperone therapy, high throughput screening, alpha-galactosidase inhibitor, MLSMR, MLSCN, NIH Roadmap, qHTS and NCGC
With `NC[C@H](O)c1ccc(O)cc1` the outcome was “inactive”.
With `COc1cc([C@H]2c3cc4c(cc3[C@@H](O)[C@@H]3COC(=O)[C@H]23)OCO4)cc(OC)c1OC` the outcome was “inactive”.
With `CC(C)N(CC[C@@](C(N)=O)(c1ccccc1)c1ccccn1)C(C)C` the outcome was “inactive”.
In the case of `Cc1cc(N)c2ccccc2[n+]1CCCCCCCCCC[n+]1c(C)cc(N)c2ccccc21`, the outcome is reported as “inactive”.
`NNCc1cccc(O)c1` was tested, and the outcome was “inactive”.
For `CCc1c(C(=O)OC)ncc2[nH]c3cc(OC)c(OC)cc3c12`, the outcome was “inactive”.
With `CCCCCCC(C)(C)c1ccc([C@@H]2C[C@H](O)CC[C@@H]2CCCO)c(O)c1` the outcome was “inactive”.
For `COc1cc(C=C(C#N)C#N)cc(O)c1O`, the outcome was “inactive”.
For `C[C@H](NC(C)(C)C)C(=O)c1cccc(Cl)c1`, the outcome was “inactive”.
In the case of `CN(CCOc1ccc(C[C@H](Nc2ccccc2C(=O)c2ccccc2)C(=O)O)cc1)c1ccccn1`, the outcome is reported as “inactive”.
With `NC(N)=NN=Cc1c(Cl)cccc1Cl` the outcome was “inactive”.
In the case of `C[C@H]1OC[C@@H](C[N+](C)(C)C)O1`, the outcome is reported as “inactive”.
For `C[C@@](Cc1ccc(O)c(O)c1)(NN)C(=O)O`, the outcome was “inactive”.
`CC(C)=CCC/C(C)=C/CC/C(C)=C/CSc1ccccc1C(=O)O` was tested, and the outcome was “inactive”.
`C[C@]12CC[C@H](O)C[C@@H]1CC[C@H]1[C@H]2CC[C@]2(C)C(=O)CC[C@@H]12` was tested, and the outcome was “inactive”.
For `COc1ccc(OC)c([C@H](O)[C@H](C)N)c1`, the outcome was “inactive”.
In the case of `CNC(=O)Oc1ccc2c(c1)[C@@]1(C)CCN(C)[C@@H]1N2C`, the outcome is reported as “inactive”.
In the case of `CC[C@@]1(c2ccc(N)cc2)CCC(=O)NC1=O`, the outcome is reported as “inactive”.
With `C[N+]1(C)[C@@H]2CC[C@H]1CC(OC(=O)[C@@H](CO)c1ccccc1)C2` (stereo partly drawn) the outcome was “inactive”.
For `CS(=N)(=O)CC[C@@H](N)C(=O)O` (stereo partly drawn), the outcome was “inactive”.
In the case of `CN1CC[C@]2(C)c3cc(O)ccc3N(C)[C@@H]12`, the outcome is reported as “inactive”.
With `C#CCN(C)[C@@H](C)Cc1ccccc1` the outcome was “inactive”.
In the case of `O=C(OC1CCN(CCCl)CC1)C(c1ccccc1)c1ccccc1`, the outcome is reported as “inactive”.
For `NCC#Cc1ccccc1`, the outcome was “inactive”.
In the case of `N#C/C(=C\c1ccc(O)c(O)c1)C(N)=S`, the outcome is reported as “inactive”.
In the case of `CC(C)C[C@H]1C(=O)N2CCC[C@@H]2[C@]2(O)O[C@](NC(=O)[C@H]3C=C4c5cccc6[nH]c(Br)c(c56)C[C@H]4N(C)C3)(C(C)C)C(=O)N12`, the outcome is reported as “inactive”.
In the case of `CCCCN1C2CCC1CC(OC(c1ccc(F)cc1)c1ccc(F)cc1)C2` (stereo not drawn), the outcome is reported as “inactive”.
In the case of `S=C(S)N1CCCC1`, the outcome is reported as “inactive”.
For `COc1ccc2c(c1OC)C(=O)O[C@H]2[C@H]1c2cc3c(cc2CCN1C)OCO3`, the outcome was “inactive”.
With `CC[C@H]1C(=O)OC[C@H]1Cc1cncn1C` the outcome was “inactive”.
In the case of `COc1cc(OC)c(/C=C2/C(=O)Nc3ccccc32)c(OC)c1`, the outcome is reported as “inactive”.
`CC[N+](C)(C)Cc1ccccc1Br` was tested, and the outcome was “inactive”.
With `CCCN(CCC)C(=O)Cc1c(-c2ccc(Cl)cc2)nc2c(Cl)cc(Cl)cn12` the outcome was “inactive”.
